Results on five molecules are retold here after PubChem BioAssay (EPA / NIEHS).

Read-out in test [1]: Low-density lipoprotein receptor (LDLR), LDLR (gene 3949)
In words: BSK_CASM3C_LDLR: BioMAP Diversity Plus: CASM3C Assay for Low-density lipoprotein receptor (LDLR) Biomarker Activity (AID 2283045).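 Also: LDLR protein level on the cell surface quantified by ELISA.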 Conditions: primary human coronary artery smooth muscle cells; actives raise or lower the signal.

Read-out in test [2]: Monocyte Chemoattractant Protein-1 (MCP1), CCL2 (gene 6347)
The experiment in a line: BSK_CASM3C_MCP1: BioMAP Diversity Plus: CASM3C Assay for Monocyte Chemoattractant Protein-1 (MCP1) Biomarker Activity (AID 2283046).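 Also: MCP-1 level quantified by ELISA 24 h after dosing.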 Conditions: primary human coronary artery smooth muscle cells; actives raise or lower the signal.

Test [3] in a line: BSK_CASM3C_Proliferation: Cell Proliferation Assessment in the BioMAP Diversity Plus: CASM3C Assay (AID 2283047).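 Also: sulforhodamine B total protein stain as relative cell number at 560 nm; sub-confluent cells exposed 48 h before staining; fitted both ways against DMSO so gain or loss of cell number.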 Conditions: primary human coronary artery smooth muscle cells.
Read-out in test [4]: Monokine induced gamma interferon (MIG), CXCL9 (gene 4283)
In words: BSK_CASM3C_MIG: BioMAP Diversity Plus: CASM3C Assay for Monokine induced gamma interferon (MIG) Biomarker Activity (AID 2283048).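 Also: MIG protein level measured by ELISA.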 Conditions: primary human coronary artery smooth muscle cells; actives raise or lower the signal.

Read-out in test [5]: serum amyloid A (SAA), SAA1 (gene 6288)
In words: BSK_CASM3C_SAA: BioMAP Diversity Plus: CASM3C Assay for serum amyloid A (SAA) Biomarker Activity (AID 2283049).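 Also: SAA protein level quantified by ELISA.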 Conditions: primary human coronary artery smooth muscle cells; actives raise or lower the signal.

Read-out in test [6]: Thrombomodulin, THBD (gene 7056)
In words: BSK_CASM3C_Thrombomodulin: BioMAP Diversity Plus: CASM3C Assay for Thrombomodulin Biomarker Activity (AID 2283051).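 Also: thrombomodulin protein level measured by ELISA 24 h after dosing.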 Conditions: primary human coronary artery smooth muscle cells; actives raise or lower the signal.

Read-out in test [7]: Tissue Factor, F3 (gene 2152)
The experiment in a line: BSK_CASM3C_TissueFactor: BioMAP Diversity Plus: CASM3C Assay for Tissue Factor Biomarker Activity (AID 2283052).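 Also: cell surface tissue factor protein level read by ELISA.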 Conditions: primary human coronary artery smooth muscle cells; actives raise or lower the signal.

Read-out in test [8]: Interferon-gamma inducible Protein 10 (IP10), CXCL10 (gene 3627)
In words: BSK_hDFCGF_IP10: BioMAP Diversity Plus: hDFCGF Assay for Interferon-gamma inducible Protein 10 (IP10) Biomarker Activity (AID 2283053). Conditions: primary human foreskin fibroblasts; actives raise or lower the signal. The method, boiled down:
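IP-10 levels, quantified by ELISA, are taken from human foreskin fibroblast cultures 24 h after chemical treatment, with DMSO serving as negative control and baseline for bidirectional analysis.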

Read-out in test [9]: Urokinase-type plasminogen activator receptor (uPAR), PLAUR (gene 5329)
In words: BSK_CASM3C_uPAR: BioMAP Diversity Plus: CASM3C Assay for Urokinase-type plasminogen activator receptor (uPAR) Biomarker Activity (AID 2283054).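 Also: cell-surface uPAR protein level quantified by ELISA.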 Conditions: primary human coronary artery smooth muscle cells; actives raise or lower the signal.

Read-out in test [10]: Vascular cell adhesion molecule 1 (VCAM1), VCAM1 (gene 7412)
The experiment in a line: BSK_CASM3C_VCAM1: BioMAP Diversity Plus: CASM3C Assay for Vascular cell adhesion molecule 1 (VCAM1) Biomarker Activity (AID 2283055).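 Also: VCAM-1 protein level quantified by ELISA on the cells.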 Conditions: primary human coronary artery smooth muscle cells; actives raise or lower the signal.

Read-out in test [11]: Collagen III, COL3A1 (gene 1281)
The experiment in a line: BSK_hDFCGF_CollagenIII: BioMAP Diversity Plus: hDFCGF Assay for Collagen III Biomarker Activity (AID 2283056). Conditions: primary human foreskin fibroblasts; actives raise or lower the signal. The method, boiled down: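 Human foreskin fibroblast primary cultures sampled 24 h after dosing; Collagen III quantified by ELISA. Signal fitted bidirectionally against DMSO baseline.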

Read-out in test [12]: Epidermal growth factor receptor (EGFR), EGFR (gene 1956)
In words: BSK_hDFCGF_EGFR: BioMAP Diversity Plus: hDFCGF Assay for Epidermal growth factor receptor (EGFR) Biomarker Activity (AID 2283057). Conditions: primary human foreskin fibroblasts; actives raise or lower the signal. The method, boiled down:
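Measured by ELISA: EGFR levels on primary human foreskin fibroblasts 24 h after chemical treatment, analysed relative to DMSO with bidirectional fitting.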

Read-out in test [13]: Interleukin-8 (IL8), CXCL8 (gene 3576)
In words: BSK_hDFCGF_IL8: BioMAP Diversity Plus: hDFCGF Assay for Interleukin-8 (IL8) Biomarker Activity (AID 2283058). Conditions: primary human foreskin fibroblasts; actives raise or lower the signal. The method, boiled down:
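Primary human foreskin fibroblasts (hDFCGF system) dosed with chemical; IL-8 measured by ELISA 24 hours later. Bidirectional curve fitting relative to DMSO baseline; cytotoxicity tracked in parallel cultures by SRB total protein staining.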

A short description of test [14]: BSK_hDFCGF_Proliferation: Cell Proliferation Assessment in the BioMAP Diversity Plus: hDFCGF Assay (AID 2283059).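 Also: curves fitted for both rise and fall of signal versus DMSO baseline.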 Conditions: primary human foreskin fibroblasts. The essentials: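 Total protein read at 560 nm after 0.1% SRB staining of TCA-fixed human skin fibroblasts, […]. Activity is fitted in both directions relative to DMSO as baseline.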

Read-out in test [15]: Macrophage colony-stimulating factor (MCSF), CSF1 (gene 1435)
The experiment in a line: BSK_hDFCGF_MCSF: BioMAP Diversity Plus: hDFCGF Assay for Macrophage colony-stimulating factor (MCSF) Biomarker Activity (AID 2283060). Conditions: primary human foreskin fibroblasts; actives raise or lower the signal. The essentials: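 Human foreskin fibroblast primary cultures; M-CSF measured by ELISA 24 hours after chemical dosing. Bidirectional fitting relative to DMSO, with overt cytotoxicity tracked by parallel SRB total-protein staining (0.1% SRB, 10% TCA fixation, 560 nm).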

A short description of test [16]: BSK_hDFCGF_SRB: Viability Assessment in the BioMAP Diversity Plus: hDFCGF Assay (AID 2283061).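 Also: cells exposed to compound for 24 h before the read.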 Conditions: primary human foreskin fibroblasts. The method, boiled down: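 Human foreskin fibroblasts in 96-well plates were treated 24 h. Total protein was measured by 0.1% SRB staining after 10% TCA fixation, read at 560 nm. Data were fitted bidirectionally against DMSO.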

Read-out in test [17]: TIMP metallopeptidase inhibitor 1 (TIMP1), TIMP1 (gene 7076)
In words: BSK_hDFCGF_TIMP1: BioMAP Diversity Plus: hDFCGF Assay for TIMP metallopeptidase inhibitor 1 (TIMP1) Biomarker Activity (AID 2283062). Conditions: primary human foreskin fibroblasts; actives raise or lower the signal. The method, boiled down:
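Human foreskin fibroblast primary cultures dosed for 24 h; secreted/surface TIMP-1 quantified by ELISA. Bidirectional curve fitting against DMSO baseline; cytotoxicity tracked in parallel cultures by SRB total-protein staining.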

Read-out in test [18]: Matrix Metallopeptidase 1 (MMP1), MMP1 (gene 4312)
In words: BSK_hDFCGF_MMP1: BioMAP Diversity Plus: hDFCGF Assay for Matrix Metallopeptidase 1 (MMP1) Biomarker Activity (AID 2283064). Conditions: primary human foreskin fibroblasts; actives raise or lower the signal. The method, boiled down:
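hDFCGF primary fibroblasts (human foreskin); chemical added; 24 h; MMP1 by ELISA; bidirectional fit vs DMSO.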

Read-out in test [19]: Vascular cell adhesion molecule 1 (VCAM1), VCAM1 (gene 7412)
The experiment in a line: BSK_hDFCGF_VCAM1: BioMAP Diversity Plus: hDFCGF Assay for Vascular cell adhesion molecule 1 (VCAM1) Biomarker Activity (AID 2283065).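 As to AC50: VCAM-1 protein level quantified by ELISA after 24 h chemical exposure.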 Conditions: primary human foreskin fibroblasts; actives raise or lower the signal. The method, boiled down:
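Human foreskin fibroblast primary cells dosed with chemical, VCAM-1 measured by ELISA at 24 h. Bidirectional curve fitting relative to DMSO as negative control/baseline.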

Read-out in test [20]: Intercellular Adhesion Molecule 1 (ICAM1), ICAM1 (gene 3383)
In words: BSK_KF3CT_ICAM1: BioMAP Diversity Plus: KF3CT Assay for Intercellular Adhesion Molecule 1 (ICAM1) Biomarker Activity (AID 2283067). Conditions: primary human keratinocytes with fibroblasts; actives raise or lower the signal. The essentials: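 Human keratinocyte–foreskin fibroblast co-culture was treated for 24 h. Cell-surface ICAM-1 was quantified by ELISA, fitted bidirectionally relative to DMSO. Cytotoxicity was checked in parallel cultures by SRB total-protein staining.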

Where “and” joins values, the source holds several entries; their conditions need not be identical. Equal values may be shown once. Calls of active or inactive are those of the source. The calls were made as follows: active = hit-call score of the fitted dose curve at least 0.9, where 1 is the maximum; inactive = score below 0.9.

As usually defined, the AC50 is the concentration at which the activity in the assay is half-maximal.

In the case of `COc1ccc(CO)cc1`, the outcome in [1], in test [2], in test [3], in test [4], in [5] and in test [6] was inactive. Besides, the outcome in [7], in test [8], in test [9], in test [10], in [11] and in [12] was inactive. In addition, the outcome in test [13], in [14], in [15], in test [16], in test [17] and in test [18] was inactive. For the same molecule, the outcome in test [19] and in [20] was inactive.

In the case of `CC(C)COP(=O)(OCC(C)C)OCC(C)C`, the result in test [1], in test [2], in test [3], in [4], in test [5] and in test [6] was inactive. In addition, the result in test [7], in [8], in test [9], in test [10], in test [11] and in test [12] was inactive. Also, the outcome in [13], in [14], in [15], in test [16], in [17] and in test [18] was inactive. The result in test [19] and in test [20] was inactive.

As for `O=c1[nH]c(Cl)c(Cl)cc1Cl`, the result in test [1], in [2], in test [3], in test [4], in [5] and in [6] was inactive. Further, the outcome in test [7], in test [8], in [9], in test [10], in test [11] and in [12] was inactive. For the same molecule, the outcome in test [13], in test [14], in test [15], in test [16], in [17] and in [18] was inactive. Moreover, the result in test [19] and in test [20] was inactive.

As to `CC(=O)/C=C/c1ccccc1`, the outcome in [1], in test [3], in [4], in test [5], in test [6] and in test [7] was inactive. Further, the result in test [8], in test [9], in test [10], in [11], in test [12] and in test [13] was inactive. Also, the outcome in test [14], in test [15], in [16], in test [17], in test [18] and in [19] was inactive. In [20], the outcome was inactive. The AC50 in test [2] was 0.104 µM (active).

`O=C1C=CC(=O)C=C1`: the result in test [1], in [2], in test [4], in [5], in test [7] and in test [9] was inactive. Also, the outcome in test [12] and in test [13] was inactive. The AC50 in test [3] is 30.4 µM (active) and 15.2 µM (active); in test [6] it was 8.44 µM (active) and 20 µM (active); in test [8], 16.8 µM (active) and 23.7 µM (active); in test [10] it was 9.42 µM (active) and 24.7 µM (active); in test [11], 20 µM (active); in test [14], 11.2 µM (active) and 2.81 µM (active). In addition, the AC50 in test [15] is 16 µM (active) and 13.5 µM (active); in [16], 36.3 µM (active) and 12.7 µM (active); in test [17], 20 µM (active) and 13.2 µM (active); in test [18] it was 32.2 µM (active) and 26.5 µM (active); in [19] it was 19 µM (active) and 12.8 µM (active); in test [20], 24.5 µM (active) and 21.7 µM (active).
